In all, about 200,000 compounds went through this assay and about 860 (0.43%) were called active. Calls follow the shape of the dose curve; as a rule, active = well fitted inhibition curve with a large enough effect; inconclusive = small, poorly fitted or top-dose-only effect; inactive = flat fitted curve, though single readings scatter. The full list was thinned out, with actives kept by preference. The source holds several records for some structures; these can differ, active in one and inactive in another.

We go through 59 compounds from PubChem BioAssay AID1478 (National Center for Advancing Translational Sciences (NCATS), 2009).
Potency is read from the fitted curve at half-maximal effect.

In this assay the target is Cruzipain (Trypanosoma cruzi) (UniProt P25779). Briefly: qHTS Assay for Promiscuous and Specific Inhibitors of Cruzain (with detergent). Also: nearly all actives have a fitted effect of over 40% in size. The note with it: purified cruzain, Z-FR-AMC fluorescence, 0.01% Triton. On the procedure: Cruzain (3.4.22.51) is a cysteine protease from the tropical parasite Trypanosoma cruzi. Dual qHTS experiment was performed against the NCGC compound collection in order to 1) identify novel inhibitors of the enzyme and 2) profile the compound collection for promiscuous inhibitors operating via colloidal aggregation (by performing detergent-free and detergent-containing comparison screens). Cruzain was assayed by the use of fluorogenic coumarin-based substrate Z-FR-AMC: proteolytic cleavage releases AMC, whose fluorescence is measured at 360 nm excitation and 450 nm emission. Purified cruzain was supplied by the labs of Prof. James McKerrow and Brian Shoichet, UC San Francisco.
Cruzipain (Trypanosoma cruzi), sequence (P25779 123-467 limits assumed): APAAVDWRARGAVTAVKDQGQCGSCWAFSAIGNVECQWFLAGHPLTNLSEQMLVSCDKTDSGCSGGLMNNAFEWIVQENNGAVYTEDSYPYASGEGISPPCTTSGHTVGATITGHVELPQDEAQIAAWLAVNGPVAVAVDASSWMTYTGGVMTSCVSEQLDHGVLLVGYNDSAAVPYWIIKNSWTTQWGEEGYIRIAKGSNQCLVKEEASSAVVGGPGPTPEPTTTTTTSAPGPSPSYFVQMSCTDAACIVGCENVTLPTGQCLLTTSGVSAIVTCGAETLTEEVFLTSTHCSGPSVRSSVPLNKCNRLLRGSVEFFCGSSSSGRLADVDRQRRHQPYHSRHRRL
This assay had 0.01% Triton X-100 concentration. See also releated assay "qHTS Assay for Promiscuous and Specific Inhibitors of Cruzain (without detergent)" with 0.00005% Triton X-100.
See following references for additional details:
Assay Provider: Shoichet, Brian; University of California, San Fancisco
Screening Center PI: Austin, C.P.
Screening Center: NIH Chemical Genomics Center [NCGC]
Buffer: 100 mM Sodium Acetate, pH 5.5, 5 mM DTT, Triton X-100 concentration: 0.01%.
Buffer in columns 3 and 4 as negative control (no enzyme).
Substrate solution: 2 uM final concentration of Z-FR-AMC (catalog number I-1160, Bachem) dispensed throughout the plate.
Enzyme: 1.5 nM Cruzain final concentration in columns 1, 2, 5-48. Column 1 is neutral (100% activity). Column 2 contained titration of covalent inhibitor K11777, starting concentration 1 mM, then 1:2 dilution in duplicate).
Three uL of enzyme or buffer were dispensed to 1536-well Greiner black solid bottom plates. Compounds and controls (23 nL) were transferred via Kalypsys PinTool. The plates were incubated for 15 min at room temperature, and then 1 uL of substrate solution was added to start the reaction. The plates were immediately transferred to and read 4 times every 30 seconds for 2 min on ViewLux High-throughput CCD imager (Perkin-Elmer) using 360 nm excitation and 450 nm emission fluorescence protocol. The fluorescence intensity difference between the third and the first time points (time lapse of 60 seconds) was used to compute reaction progress.
With `CC(C)Nc1nc(N(c2ccccc2)c2ccccc2)nc(-n2ccnc2)n1`, the max response, negative = inhibition was 1.14% (inactive).

Take `Cc1cccc(NC(=O)/C(=C\c2ccco2)NC(=O)c2ccccc2)c1`: the max response, negative = inhibition is -5.18% (inactive).

`Cc1ccccc1CSc1nc2c([nH]c3ccccc32)c(=O)n1C`: the max response, negative = inhibition is -1.56% (inactive).

Turning to `c1cncc(-c2nc(N3CCNCC3)c3ccccc3n2)c1`, the max response, negative = inhibition was -1.38% (inactive).

Consider `Cc1ccccc1CNC(=O)C(=O)NCC(c1cccs1)S(=O)(=O)c1cccs1` (stereo not given), for which the max response, negative = inhibition is -2.25% (inactive).

`c1ccc(-c2nnc(SCc3nc4ccccc4[nH]3)o2)cc1`: the Potency is 25.1 µM (active).

Take `COc1ccc(-c2c3c(=O)n(C)c(=O)n(C)c3cn2-c2cccc(OC)c2)cc1`: the max response, negative = inhibition was -3.29% (inactive).

With `O=C(CSc1n[nH]c(-c2ccccc2)n1)N1CCCCC1`, the max response, negative = inhibition was 2.8% (inactive).

As to `CCCNC(=O)c1ccc2c(c1)ncn2-c1ccc(C)cc1C`, the max response, negative = inhibition was 0.948% (inactive).

In the case of `COc1cc(NC(=O)CSc2nc3nc(C)c(Cc4ccc(C)cc4)c(C)n3n2)cc(OC)c1OC`, the max response, negative = inhibition is -4.19% (inactive).

For the compound `O=C(CCc1nc(CN2CCN(S(=O)(=O)c3ccc(Br)cc3)CC2)no1)N1CCCCC1`, the max response, negative = inhibition was -0.641% (inactive).

As for `CC(C)C[C@H](NC(=O)[C@@H]1O[C@H]1C(=O)O)C(=O)NCCCCN=C(N)N`, the Potency is 0.0562 µM (active).

On to `COc1ccc(Cn2c(C(=O)O)c(CNCc3cccc(OC)c3)c3ccc(C)cc32)cc1`, for which the max response, negative = inhibition was -10.4% (inactive).

As for `COc1cc(OC)c(NC(=O)c2cnc(N3CCCC3)nc2C)cc1Cl`, the max response, negative = inhibition was -6.84% (inactive).

As for `O=C(CCOc1ccccc1)N(Cc1cccnc1)c1nc2ccc(Cl)cc2s1`, the max response, negative = inhibition was -5.3% (inactive).

On to `C=CC(=O)c1ccc2ccccc2c1`, for which the Potency is 3.98 µM (active).

As to `CC(=O)Nc1ccc(NC(=O)C2CCCN(S(=O)(=O)c3ccc4c(c3)CCCC(=O)N4)C2)cc1` (stereo not given), the max response, negative = inhibition was -1.66% (inactive).

Turning to `COc1ccc(-c2nc3scc(CCNS(=O)(=O)c4cc(F)ccc4OC)n3n2)cc1OC`, the max response, negative = inhibition was -6.79% (inactive).

Take `O=C(CSc1ncc(S(=O)(=O)c2ccc(Br)cc2)c(=O)[nH]1)Nc1ccc2c(c1)OCCO2`: the max response, negative = inhibition was -23.7% (inactive).

Consider `CC(=O)c1nn(-c2ccc(OC(F)(F)F)cc2)nc1Nc1ccccc1`, for which the max response, negative = inhibition is 1.04% (inactive).

As for `COc1ccccc1-n1c(-c2ccc(C)cc2)cn2c3c(=O)n(C)c(=O)n(C)c3nc12`, the max response, negative = inhibition was 0.477% (inactive).

Consider `COc1ccc(OCCCn2c(C)nc3cc(C)c(C)cc32)cc1`, for which the max response, negative = inhibition was -3.67% (inactive).

Regarding `O=C(NCCCO)C(=O)Nc1c2c(nn1-c1ccc(F)cc1)CSC2`, the max response, negative = inhibition is -6.19% (inactive).

Take `CCc1ccc(-c2cc(C(=O)NCc3ccco3)c3ccccc3n2)s1`: the Potency was 22.4 µM (active).

Regarding `Cc1ccccc1OCC(=O)NCC(=O)OCC(=O)c1ccc2ccccc2c1`, the Potency was 5.01 µM (active).

As to `COc1cc(Cl)c(NC(=O)C(NS(=O)(=O)c2cccs2)C(C)C)c(OC)c1` (stereo not given), the max response, negative = inhibition was -0.797% (inactive).

With `CSc1nn(Cc2cccc(C)c2)c(N)c1S(=O)(=O)c1ccccc1`, the max response, negative = inhibition was -5.62% (inactive).

Consider `CCOc1ccc(N2CC(C)Cn3c2nc2c3c(=O)n(Cc3c(F)cccc3Cl)c(=O)n2C)cc1` (stereo not given), for which the max response, negative = inhibition was -3.27% (inactive).

As to `O=C(CC(c1cccs1)N1Cc2ccccc2C1=O)Nc1ccc(F)cc1F` (stereo not given), the max response, negative = inhibition was -5.84% (inactive).

Turning to `Oc1c(Cl)cc(Cl)c(Cl)c1Cc1c(O)c(Cl)cc(Cl)c1Cl`, the Potency was 25.1 µM (active) and the max response, negative = inhibition is -22.8% (inactive).

Turning to `CC(=O)c1ccc(S(=O)(=O)N2CCC(Oc3ccc(-n4cnnn4)cc3)CC2)cc1`, the max response, negative = inhibition is 0.367% (inactive).

As for `Cn1c(C(=O)NCCCN2CCN(c3cccc(Cl)c3)CC2)cc2c(=O)n(C)c3ccccc3c21`, the max response, negative = inhibition was -27.7% (inactive).

Turning to `Cc1ccccc1OCc1nc2c3cnn(-c4ccccc4F)c3ncn2n1`, the max response, negative = inhibition was -0.812% (inactive).

On to `Cc1ccc(-c2c3c(=O)n(C)c(=O)n(C)c3cn2-c2ccccc2O)cc1`, for which the max response, negative = inhibition is 0.548% (inactive).

Take `Clc1ccc(-c2nnc(SCc3nc4ccccc4s3)o2)cc1`: the max response, negative = inhibition was -2.22% (inactive).

On to `CCOc1ccc(-c2nonc2NC(=O)c2oc3ccc(C)cc3c2C)cc1OCC`, for which the max response, negative = inhibition was -1.93% (inactive).

Take `CNc1nc(SC)nc(N(C#N)CC(=O)OC)n1`: the Potency was 17.8 µM (active).

Regarding `CCc1ccc(N(CC)C(=O)CCn2cnc3onc(-c4ccc(F)cc4)c3c2=O)cc1`, the max response, negative = inhibition was -2.73% (inactive).

Regarding `CC(=O)c1ccc2c(ccc3ccccc32)c1`, the max response, negative = inhibition was -9.87% (inactive).

With `Cc1ccc(F)c(NC(=O)CCc2ccccc2)c1`, the max response, negative = inhibition was 2.16% (inactive).

For `Cc1ccc(-c2cc(C(=O)Oc3ccccc3Cl)no2)cc1C`, the max response, negative = inhibition is -5.97% (inactive).

With `CCOc1cc(-c2nnc(SCC(=O)NC3CCCCC3)nc2-c2ccc(OC)c(OCC)c2)ccc1OC`, the max response, negative = inhibition is 0.915% (inactive).

Turning to `Cc1oc2ccc(O)c(CN3CCCCC3)c2c1C(=O)Nc1cccc(C(F)(F)F)c1`, the max response, negative = inhibition is -4.76% (inactive).

Take `Cc1ccc(-c2onc(C)c2C)cc1S(=O)(=O)Nc1ccccn1`: the max response, negative = inhibition is -0.474% (inactive).

Take `COc1cc(OC)c(N(C)C(=O)c2cc3c(=O)oc4ccccc4c3s2)cc1Cl`: the max response, negative = inhibition is -0.489% (inactive).

Turning to `Cc1cccc(N2CCN(C(=O)CCn3c(=O)c4cccn4c4cccnc43)CC2C)c1` (stereo not given), the max response, negative = inhibition is -4.9% (inactive).

On to `CC(NC(=O)CCc1cn(Cc2ccccc2Cl)c2ccccc12)c1ccccc1` (stereo not given), for which the max response, negative = inhibition is -2.02% (inactive).

With `Cc1ccc(-c2cnc(C3CC3)o2)cc1S(=O)(=O)Nc1cccc(C)c1C`, the max response, negative = inhibition was -6.32% (inactive).

Regarding `Cn1c(C(=O)NCCN2CCc3ccccc3C2)cc2c(=O)[nH]c3ccccc3c21`, the Potency is 15.8 µM (active).

Regarding `CCc1ccccc1NC(=O)Cc1ccc(NC(=O)N2CCCCc3ccccc32)cc1`, the max response, negative = inhibition was -5.61% (inactive).

As to `O=C(NCc1ccccn1)c1cc(-c2ccccc2Cl)on1`, the max response, negative = inhibition was -2.6% (inactive).

As to `Cc1cccc(C(=O)NCC(=O)OCC(=O)N2CC3(C)CC2CC(C)(C)C3)c1` (stereo not given), the Potency was 14.1 µM (active).

For the compound `Cc1ccccc1CNC(=O)c1cccc(NC(=O)c2nsc3ccccc23)c1`, the max response, negative = inhibition was -4.52% (inactive).

In the case of `O=C(NCc1ccccn1)c1ccc2nc(-c3ccco3)c(-c3ccco3)nc2c1`, the Potency is 22.4 µM (active).

Consider `Cc1ccc(C(=O)COC(=O)C(Cc2c[nH]c3ccccc23)NC(=O)c2ccc(Br)cc2)cc1` (stereo not given), for which the max response, negative = inhibition is -0.996% (inactive).

On to `O=C(CNC(=O)c1ccco1)OCC(=O)c1ccccc1`, for which the max response, negative = inhibition is -1.99% (inactive).

Consider `Cc1cc(C)cc(NS(=O)(=O)c2ccc(-c3cc(C)no3)s2)c1`, for which the max response, negative = inhibition is -11.1% (inactive).

In the case of `CCOC(=O)c1c(S(=O)(=O)NCC(=O)Nc2ccc(Cl)c(C(F)(F)F)c2)c(C)n(C)c1C`, the max response, negative = inhibition was -11.4% (inactive).

For the compound `CC(C)c1ccc(NC(=O)C2CCN(c3nc(-c4ccc(C(C)C)cc4)no3)CC2)cc1`, the max response, negative = inhibition was 0.837% (inactive).
